From ChEMBL document CHEMBL1157539, “Thousands of chemical starting points for antimalarial lead identification” (Nature, 2010)

Experiments:
Format in all cases: functional
Plasmodium falciparum [1] = test: GSK_TCMDC: Inhibition of Plasmodium falciparum 3D7 in whole red blood cells, using parasite LDH activity as an index of growth. Test compounds present at 2uM
Plasmodium falciparum [2] = test: GSK_TCMDC: Inhibition of Plasmodium falciparum Dd2 in whole red blood cells, using parasite LDH activity as an index of growth. Test compounds present at 2uM
HepG2 = test: GSK_TCMDC: Percent inhibition of human HepG2 cell line. Test compounds present at 10uM.

SMILES | Inhibition (Plasmodium falciparum [1]) | Inhibition (Plasmodium falciparum [2]) | Inhibition (HepG2)
CN1CCN(c2ccnc3ccc(NC(=O)Cc4ccc(OCc5ccccc5)cc4)cc23)CC1 | 100% | 89% | 6%
CC(C)(C)CCN1CCC(NC(=O)c2ccc(-c3cccc(C(F)(F)F)c3)s2)CC1.O=C(O)C(F)(F)F | 93% | 88% | 95%
COc1cc(C(F)(F)F)cc2[nH]c(CNCCCNc3nc4ccccc4[nH]3)cc12 | 100% | 2% | 59%
Cc1cc(N[C@@H](Cc2ccccc2)C(=O)NCCOc2ccccc2)nc(NCCOc2ccccc2)n1.O=C(O)C(F)(F)F | 98% | 24% | 0%
CCC(CC)OC(=O)C(C)c1cccc(C(=O)c2ccccc2)c1 (stereo not given) | 93% | 0% | 0%
CCCN(CCC)CCCOc1ccc(C(=O)c2c(-c3ccc(OCCCN(CCC)CCC)cc3)oc3ccc(Cl)cc23)cc1.Cl | 96% | 95% | 100%
CN(C)Cc1ccc(-c2ccc3c(Nc4ccc(Oc5ccccn5)cc4)ccnc3c2)o1 | 100% | 100% | 18%
Cc1ccc2[nH]c(-c3ccccc3N)cc2c1 | 97% | 8% | 11%
O=C(Nc1cccc(CN2CCCN(CCc3ccccc3)CC2)c1)c1ccc(Cl)c(Cl)c1.O=C(O)C(F)(F)F | 86% | 15% | 41%
O=C(Nc1ccc(OC2CCN(Cc3ccc(F)cc3)C2)c(Cl)c1)c1ccoc1.O=C(O)C(F)(F)F (stereo not given) | 90% | 90% | 13%
CCOC(=O)CCCOc1c(OC)cc(Cc2cnc(N)nc2N)cc1OC | 96% | 7% | 10%
FC(F)(F)c1ccc(-c2cncc(-c3ccc(C(F)(F)F)cc3)n2)cc1 | 98% | 97% | 9%
COc1ccc2nccc([C@@H](O)CN3CCC(NC(=O)/C=C/c4cc(F)cc(Br)c4)CC3)c2c1 | 95% | 50% | 24%
O=C(O)C(F)(F)F.O=S(=O)(Nc1ccc(-c2ccc(CN3CCCC3)cc2)cc1)c1cccc2cccnc12 | 91% | 10% | 37%
O=C(Nc1ccc(OC2CCN(Cc3ccc(F)cc3)C2)cc1)c1ccco1.O=C(O)C(F)(F)F (stereo not given) | 88% | 69% | 0%
Cc1cc(N)nc2ccc(-c3ccc(CN)cc3)cc12 | 100% | 93% | 4%
N#Cc1ccc(CN2CCC(Oc3ccc(NC(=O)c4cccs4)cc3Cl)CC2)cc1.O=C(O)C(F)(F)F | 95% | 96% | 26%
CCN(CCCN1CCCCC1)c1cc(C)nc(Nc2cccc(C(F)(F)F)c2C)n1.O=C(O)C(F)(F)F | 99% | 37% | 57%
O=C(Nc1nccs1)c1cc(-c2cccnc2)nc2ccc(Br)cc12 | 100% | 79% | 7%
CCCC1(NC[C@@H](O)[C@H](Cc2ccccc2)NC(=O)c2cc(NCC)cc(N3CCCCS3(=O)=O)c2)CCCC1.Cl | 100% | 97% | 0%

SMILES | Inhibition (Plasmodium falciparum [1]) | Inhibition (Plasmodium falciparum [2]) | Inhibition (HepG2)
CN(Cc1ccccc1)C1CCCN(c2cc(NC(=O)c3ccc(F)cc3)ccn2)C1.O=C(O)C(F)(F)F (stereo not given) | 93% | 95% | 7%
CCN(CC)CCCN(Cc1ccc(-c2ccc(C(F)(F)F)cc2)cc1)C(=O)Cn1c(SCc2cccc(F)c2F)cc(=O)c2ccccc21.O=C(O)C(O)C(O)C(=O)O | 87% | 82% | 45%
COc1ccc(Cl)cc1N1CCN(CCCNC(=O)c2ccc(-c3nc4cc(Cl)c(C)cc4[nH]3)c(F)c2)CC1 | 99% | 91% | 0%
Cl.N#Cc1ccc2c(c1)CCN(CCC1CCC(NC(=O)c3cc4ccccc4[nH]3)CC1)CC2 (stereo not given) | 89% | 25% | 17%
COc1ccccc1-c1ccc(CNC(=O)C(CN2CCN(C)CC2)c2ccccc2)cc1 (stereo not given) | 90% | 4% | 3%
Cc1cc(-c2cccc(CNC3CCN(C)CC3)c2)ccc1S(=O)(=O)NC1CCC1.O=C(O)C(F)(F)F | 100% | 96% | 33%
CCOC(=O)c1cccc(NC(=N)Nc2nc(C)cc(NCCc3ccccc3)n2)c1 | 100% | 72% | 21%
CN(c1ccc(F)cc1)S(=O)(=O)c1ccc(Cl)c(C(=O)Nc2cccc(C#N)c2)c1 | 95% | 58% | 5%
CC1CN(c2ncc(-c3ccc(CNC4Cc5ccccc5C4)cc3)cn2)CC(C)N1.O=CO (stereo not given) | 85% | 78% | 27%
Cc1cc(N(C)C)nc(Nc2ccc(NC(=O)c3c(F)cccc3Cl)cc2)n1 | 90% | 36% | 15%
COc1cccc(C(=O)NC(NC(=S)Nc2ccc(OC)cc2[N+](=O)[O-])C(Cl)(Cl)Cl)c1 (stereo not given) | 99% | 49% | 9%
O=C(Nc1ccc2nc3n(c(=O)c2c1)CCCCC3)C(=O)N1CCC(Cc2ccccc2)CC1 | 91% | 70% | 12%
NC1CCN(Cc2cccc(-c3ccc(-c4nc5ccccc5[nH]4)s3)c2)C1.O=C(O)C(F)(F)F (stereo not given) | 100% | 62% | 36%
O=C(Nc1cccc(F)c1)N(Cc1ccc(-c2ccc(CN3CCNCC3)cc2)cc1)C1CCN(Cc2ccccc2)CC1.O=C(O)C(F)(F)F | 100% | 53% | 18%
COc1ccc(OC)c2c1CCN(CCN1CCC(C(=O)Nc3ccc(C(=O)Nc4ccc(Cl)cc4)cc3)CC1)C2 | 100% | 100% | 25%
C=CCc1cc(Cc2cnc(N)nc2N)cc(CCC)c1OC | 83% | 1% | 3%
N#Cc1ccc(-c2ccc(C(=O)NCCCCN3CCC(c4cc(Br)c5c(c4O)CCCC5)CC3)cc2)cc1 | 100% | 50% | 93%
Cc1cc(=NN=Cc2ccc(F)cc2)c2ccc(C(F)(F)F)cc2[nH]1 | 95% | 24% | 4%
COc1ccc(-c2cnc3[nH]cc(-c4ccncc4)c3c2)cc1OC | 98% | 97% | 52%
O=C(NC1CCC(N2CCN(c3cccc(C(F)(F)F)c3)CC2)CC1)c1cc2ccccc2[nH]1 (stereo not given) | 99% | 22% | 23%

SMILES | Inhibition (Plasmodium falciparum [1]) | Inhibition (Plasmodium falciparum [2]) | Inhibition (HepG2)
Cc1sc2cc(Cl)cc(Cl)c2c1S(=O)(=O)Nc1ccc2nccc(N3CCNCC3)c2c1.Cl | 100% | 99% | 24%
Fc1ccc2[nH]ccc(=NN=Cc3ccccc3Cl)c2c1 | 100% | 39% | 3%
O=C(Nc1ccc(Cl)cc1)c1cccc(S(=O)(=O)NC2CCN(CC3CCCCC3)CC2)c1.O=C(O)C(F)(F)F | 92% | 11% | 67%
Cc1ccccc1C1CCN(C2CCC(NC(=O)C3=Cc4cc(Cl)ccc4OC3)CC2)CC1 (stereo not given) | 100% | 99% | 51%
COc1cc2cc(-c3nc4ccccc4[nH]3)c(N)nc2cc1OC.Cl | 100% | 100% | 91%
FC(F)(F)c1cnc(Sc2nnc(-c3ccncc3)o2)c(Cl)c1 | 96% | 96% | 10%
Cc1c(S(=O)(=O)Nc2ccc3nccc(N4CCN[C@H](C)C4)c3c2)sc2ccc(Cl)cc12.Cl | 96% | 0% | 16%
O=C(NCCCCNCC(Cc1cccc([O-])c1)c1ccccc1)c1ccc(NC(=O)c2ccc(Cl)cc2)cc1.[Na+] (stereo not given) | 96% | 1% | 0%
COc1cc(C2CCCCC2)c(OC)cc1CC1c2cc(O)c(Cl)cc2CCN1C.Cl (stereo not given) | 100% | 100% | 12%
CN(C)CCC1CCN(CCS(=O)(=O)c2cccc(Nc3ccc(-c4cccc(F)c4)cn3)c2)CC1 | 100% | 59% | 94%
O=C(Nc1ccccc1)Nc1cccc(-c2cc(CNCCc3ccccc3)sc2-c2ccncc2)c1 | 100% | 84% | 14%
O=C(/C=C/c1ccc(Cl)c(Cl)c1)NCCCCCN1CCCN(C(=O)Nc2cc(Cl)nc(Cl)c2)CC1 | 100% | 3% | 8%
CCNC(C)(C)CN(Cc1ccc(-c2ccc(C(F)(F)F)cc2)cc1)C(=O)Cn1c(CCc2cccc(F)c2F)nc(=O)c2ccccc21.O=C(O)C(O)C(O)C(=O)O | 97% | 70% | 47%
Nc1ccc(-c2ccc3ccnc(N)c3c2)cn1.O=C(O)C(F)(F)F | 100% | 100% | 43%
COc1ccc(CNCc2ccsc2)cc1-c1ccc(S(=O)(=O)NCCN2CCCC2)c(C)c1.O=C(O)C(F)(F)F | 85% | 43% | 49%
Cc1cccc2nc(-c3cccc(-c4ccc(NC(=O)NCc5ccccc5)cc4)c3)[nH]c12 | 100% | 47% | 35%
O=[N+]([O-])c1ccc(C=NNc2nc(Nc3ccccc3)nc(Nc3ccccc3)n2)o1 | 94% | 61% | 5%
CN1CCN(CCCN(Cc2cccc(-c3cccc(CNCCc4ccccc4)c3)c2)C(=O)Nc2ccccc2)CC1.O=C(O)C(F)(F)F | 97% | 82% | 92%
FC(F)(F)c1cccc(CCNc2nccc(NCc3ccccc3Cl)n2)c1 | 89% | 38% | 31%
NC(=O)c1cccc(C(=O)Nc2cccc(-c3csc(-c4nc5ccccc5[nH]4)c3)c2)c1 | 100% | 92% | 16%
